# Screens: PubChem, The Scripps Research Institute Molecular Screening Center
# PLCg1 inh: PLC-gamma1 enzyme inhibitors, primary screen, biochemical, fluorescence, purified enzyme. 1-phosphatidylinositol 4,5-bisphosphate phosphodiesterase gamma-1 (Homo sapiens), P19174. fluorogenic substrate. inhibition, % at 12.2 µM. 0.84% of 370,000 active. AID 720700, 2013; in the data active means inhibition above about 9.5%
# KLK7 zymogen act: proKLK7 zymogen activators, primary screen, biochemical, fluorescence intensity | 0.9% of 370,000 active | Kallikrein-7 (Homo sapiens), P49862 | activation, % at 7 µM | purified proKLK7, EDANS-DABCYL substrate fluorescence; 100% is mature enzyme control, 0% vehicle;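 active means activation above the mean of all tested compounds plus 3 SD, computed per campaign excluding outliers beyond control limits, cut at about 13% in these data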
# Target sequence (P49862 whole entry, looked up): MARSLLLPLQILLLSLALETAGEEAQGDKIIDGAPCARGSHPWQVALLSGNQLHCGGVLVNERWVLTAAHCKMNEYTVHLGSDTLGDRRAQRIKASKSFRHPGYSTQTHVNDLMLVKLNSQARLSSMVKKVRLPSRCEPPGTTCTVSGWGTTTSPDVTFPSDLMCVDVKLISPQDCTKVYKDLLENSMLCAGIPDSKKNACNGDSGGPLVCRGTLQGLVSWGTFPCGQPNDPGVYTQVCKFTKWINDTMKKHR
# ADAM17 inh: ADAM17 inhibitors, primary screen, biochemical, QFRET. Disintegrin and metalloproteinase domain-containing protein 17 (Homo sapiens), P78536. recombinant ADAM17, EDANS/DABCYL FRET peptide cleavage. inhibition, % at 6.95 µM. 0.83% of 370,000 active. AID 720648, 2013;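 active means inhibition above the mean of compounds lying between control limits plus 3 SD, set per campaign, cut at about 8.5% in these data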;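 further: 0% = DMSO-only wells as the low control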
# PLCb3 inh: human PLC-beta3 inhibitors, primary screen, biochemical, fluorescence; Purified PLC-beta3, fluorogenic substrate; 0.18% of 370,000 active; inhibition, % at 12.2 µM; in the data active means inhibition above about 11%;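 further: 0% = median of compound wells on plate and 100% = full blocker control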
# ADAM10 inh: human ADAM10 inhibitors, primary screen, biochemical, QFRET, HTS | inhibition, % at 7 µM | 0.62% of 370,000 active | Disintegrin and metalloproteinase domain-containing protein 10 (Homo sapiens), O14672 | recombinant ADAM10, EDANS/DABCYL FRET peptide cleavage, 3 h;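 active means inhibition above a per-campaign cutoff equal to the mean of compounds falling between control-based bounds plus 3 SD, cut at about 20% in these data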;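 further: 0% = DMSO wells while the 100% control is not disclosed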
# ADAM10 counter: ADAM10 inhibitors, counter-screen for ADAM17 exosite inhibitor project, biochemical, FRET, human ADAM10; inhibition, % at 6.95 µM; recombinant ADAM10, EDANS/DABCYL FRET peptide cleavage, 3 h; shares compounds with ADAM17 inh; AID 743256, 2014; 47% of 2,900 active;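 active means mean inhibition over the triplicate runs exceeds the activity threshold set in the earlier primary screen, cut at about 20% in these data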;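 further: 0% = DMSO wells and 100% = marimastat wells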
# ADAM17 confirm: ADAM17 inhibitors, hit retest, confirmation, biochemical, QFRET peptide cleavage; 65% of 2,900 active; inhibition, % at 6.95 µM; shares compounds with ADAM17 inh; AID 743257, 2014; recombinant ADAM17, EDANS/DABCYL QFRET peptide cleavage;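 active means mean inhibition across replicates above the hit cutoff set in the primary screen, cut at about 8.5% in these data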;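 further: 0% = DMSO wells and 100% = marimastat wells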
# * = called active by the depositor; i = inactive; x = no result shown. Shown are actives, neighbours in structure and some others; about 2.9% of the full set was active somewhere.
SMILES,PLCg1 inh,KLK7 zymogen act,ADAM17 inh,PLCb3 inh,ADAM10 inh,ADAM10 counter,ADAM17 confirm
O=C(Oc1cccc(NC(=O)c2cccs2)c1)c1cccc(S(=O)(=O)N2CCCC2)c1,0.2,0.1,11.2*,3.2,17.8,26.5*,16.5*
O=C(CNC(=O)c1ccccc1F)N/N=C/c1cc(Br)ccc1OCc1ccccc1,0.1,-0.2,8.8*,-4.5,18.8,31.8*,15.3*
COc1ccccc1C(=O)NCC(=O)NC(C)CCc1ccccc1 (stereo not drawn),0.3,-0.8,9.2*,-4.7,-6.9,3.4,4.7
COC(=O)c1cc(=O)cc(C(=O)OC)o1,7.6,-0.1,8.7*,8.8,9.0,-11.4,-1.1
O=S(=O)(N[C@@H]1CCCC[C@H]1N1CCOCC1)c1ccc(Cl)cc1,2.4,x,-3.4,1.6,1.1,x,x
COc1ccc(NC(C)C(=O)N/N=C/c2ccccc2OCc2ccc(Br)cc2)cc1 (stereo not drawn),0.3,1.3,13.7*,-6.8,19.4,14.4,20.5*
Cc1cccc2cc(CN(Cc3cccs3)Cc3nnnn3Cc3ccccc3)c(=O)[nH]c12,2.8,-0.4,11.2*,-4.5,6.7,-9.5,3.4
O=c1oc2cc(O)ccc2c2ccccc12,-399.3,-1.2,1.9,-410.8,-0.2,x,x
COC(=O)[C@@]12CCCCC3=C1N(CCC3)C(=O)[C@H]2CC(=O)NCc1ccc(C)o1,-1.3,0.2,2.8,-0.6,2.8,x,x
COC(=O)C1=C(C(=O)OC)SC2(S1)C(C(=O)OC)=C(C(=O)OC)SC1=C2c2cccc(C)c2NC1(C)C,7.5,0.5,12.8*,1.2,13.4,19.2,10.7*
CCn1nc(C)c(C(=O)Nc2cc(Oc3ccc(Cl)cc3)cc([N+](=O)[O-])c2)c1C,9.0,0.1,12.5*,-1.6,14.9,39.3*,17.6*
O=C(NNC(=O)C1CCC1)c1ccccc1F,8.4,0.2,9.9*,-0.7,1.1,-0.5,1.7
CCOC(=O)[C@H]1[C@H]2COc3ccc(Cl)cc3[C@@H]2N2C(=O)c3cc(F)c(F)cc3NC(=O)[C@@]12C,1.1,0.9,1.5,-1.3,12.4,x,x
COc1ccc(N(CC(=O)Nc2ccc(C)cc2C)S(=O)(=O)c2c(C)n[nH]c2C)cc1,3.8,-0.1,-0.6,-2.7,0.1,x,x
Cc1ccc(C(=O)NC(=S)/C=C2\N(C)c3ccccc3C2(C)C)cc1,-31.9,0.7,17.5*,-42.0,16.5,26.5*,13.4*
CCCCOCCCNC(=O)C[C@@H]1C[C@@]2(C(=O)OC)CCCCC=C2N(CCc2ccc(OC)c(OC)c2)C1=O,1.8,-0.1,1.9,-1.0,-13.7,x,x
Cc1ccccc1C(=O)NC(=S)Nc1ccc(Cc2ccncc2)cc1,-0.3,-0.5,3.1,4.9,5.6,x,x
CN(C)c1ccc2nc3ccc(=[N+](C)C)cc-3sc2c1,-27.0,1.2,-4.6,-30.6,-9.3,x,x
CC1C(=O)C(C)C(c2cc(Cl)ccc2O)NC1c1cc(Cl)ccc1O (stereo not drawn),3.8,-0.3,9.6*,0.8,17.9,32.5*,16.5*
O=C(NC(CO)(CO)CO)[C@@H]1CCCN1S(=O)(=O)c1cccc2cccnc12,-0.5,0.4,-2.2,3.8,-4.3,x,x
CC(=O)c1cccc(NC(=O)CN2C(=O)NC3(CCCCCCC3)C2=O)c1,6.5,-0.1,0.6,0.1,-4.0,x,x
COc1cc(C=NNc2ccc(S(=O)(=O)Nc3ccccc3C(=O)O)cc2[N+](=O)[O-])ccc1O,-45.3,-0.7,5.2,0.8,12.4,x,x
Cc1ccc(S(=O)(=O)NC(C)CCc2ccccc2)cc1 (stereo not drawn),4.0,0.2,9.5*,3.1,7.5,2.4,5.8
CCN(CC)S(=O)(=O)c1cccc(NC(=O)CCSc2ccc(Cl)cc2)c1,-1.8,0.4,9.2*,-3.5,10.1,37.1*,17.3*
CCOc1ccc(N2C(=O)CC(N(Cc3ccco3)C(=O)CCC(=O)O)C2=O)cc1 (stereo not drawn),3.2,0.2,0.0,0.9,2.8,x,x
SMILES,PLCg1 inh,KLK7 zymogen act,ADAM17 inh,PLCb3 inh,ADAM10 inh,ADAM10 counter,ADAM17 confirm
COc1ccc(CNC(=O)O[C@H]2CC[C@@]34CCCN3C(=O)CCC[C@H]4C2)cc1,3.8,x,-0.2,4.7,2.3,x,x
Cc1cc2oc(=O)c3c(c2cc1OC(=O)c1ccco1)CCCC3,-9.1,0.9,-4.0,-2.7,-7.1,x,x
COC(=O)[C@]1(CNC(=O)c2cc(F)ccc2F)CC(=O)N(C)[C@@H]1c1ccccc1,1.3,-0.2,0.1,4.3,-2.0,x,x
O=C(c1[nH]c(C(F)(F)F)nc1-c1ccccc1)N1CCC(Cc2ccccc2)CC1,2.6,-0.1,12.3*,2.1,6.2,7.5,6.9
Cc1ccc(S(=O)(=O)N(C)C[C@@H]2Oc3ccc(NS(=O)(=O)c4ccccc4)cc3CC(=O)N([C@@H](C)CO)C[C@H]2C)cc1,7.8,0.9,10.0*,8.9,14.4,5.2,4.9
O=C(N[C@H](Cc1ccccc1)C(=O)N1CCN(C(=O)N2CCOCC2)CC1)[C@H]1O[C@@H](n2ccc(=O)[nH]c2=O)[C@H](O)[C@@H]1O,1.2,0.7,-2.8,3.2,-14.4,x,x
O=C(Cc1noc2ccccc12)NNC(=S)Nc1ccc(Cl)cc1,8.1,-0.1,12.2*,-3.9,13.7,3.2,0.8
c1ccc(CN2c3ccccc3-c3nc4ccccc4n3C2c2ccccn2)cc1 (stereo not drawn),-470.9,-8.4,i,i,i,x,x
COc1ccc(-c2csc(NC(=O)CSc3nc(SC)ns3)n2)cc1,4.6,-0.2,14.8*,0.8,33.0*,26.5*,16.8*
Cc1cc(C)nc(SCC(=O)c2ccc(O)c(O)c2)n1,0.8,-0.3,1.9,1.3,5.8,x,x
Clc1cccc(-c2cccc3nccn23)c1,i,8.4,i,i,i,x,x
CC(=O)c1cccc(NC(=O)c2onc(C)c2Cl)c1,3.4,0.2,-1.4,4.2,-5.1,x,x
Cc1cccc(NC(=O)CSc2nnc(SCc3ccc(Cl)cc3)s2)c1,-1.6,1.4,8.8*,-9.2,11.8,14.9,11.7*
